For 40 molecules, cell viability results are on record in the supplement of paper PMC6522484.

SMILES strings stand for the structures. ± gives the standard deviation of the averaged measurements.

The subject of this experiment is SW480. Nature of the experiment: cell viability (CellTiter-Glo) relative to plate median (fraction of plate median); higher = more viable cells. The following applies: 5 µM; treatment time 24 h; reporter: 7TFP. Summed up:
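Colorectal cancer cells stably transduced with lentiviral TCF/Wnt firefly luciferase reporters were seeded in 384-well plates and dosed 24 h later with library compounds at a final 5 µM for 24 h. Firefly luciferase or CellTiterGlo luminescence was then read on a Tecan F500 from parallel plates. Signals were normalised per well to the plate median without log transformation, additively in webcellHTS2, and averaged over two independent replicates.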
Background: Cellular ATP, detected with luciferase, serves as a proxy for viable cell number.
Take `Cc1ccccc1N1C(=O)c2cc(S(N)(=O)=O)c(Cl)cc2NC1C` (stereo not given): the cell viability turned out to be 1.02.
With `COc1ccc(-c2coc3cc(O)cc(O)c3c2=O)cc1`, the cell viability was found to be 1.01 ± 0.044.
The result for `COc1ccc([C@H]2Oc3cc(OC)cc(OC)c3C[C@H]2O)cc1` reads 0.9645 ± 0.005; that for `Cc1onc(-c2ccccc2)c1-c1ccc(S(N)(=O)=O)cc1`, 1.05 ± 0.1.
As to `Cc1nnc(NS(=O)(=O)c2ccc(N)cc2)s1`, the cell viability worked out at 1.01 ± 0.15.
The result for `Nc1c2c(nc3ccccc13)CCCC2O` (stereo not given) reads 0.954 ± 0.021; that for `CN(C)CCCO[C@@H]1[C@H]2OC(C)(C)O[C@H]2O[C@@H]1[C@H](O)CO`, 0.96 ± 0.038; that for `C=C1CC[C@H](O)C/C1=C/C=C1\CCC[C@]2(C)[C@@H]([C@H](C)/C=C/[C@H](C)C(C)C)CC[C@@H]12`, 0.954 ± 0.016.
The result for `CC(=O)O[C@H]1C[C@@H](OC(C)=O)C(C)(C)C2C[C@@H](O)[C@]3(C)C(CC[C@@]4(C)[C@H](c5ccoc5)OC(=O)[C@H]5O[C@]543)[C@]21C` (stereo not given in full) reads 1.01 ± 0.073; that for `COc1cc2cc3c4cc(OC)c(OC)cc4cc[n+]3c(C)c2cc1OC`, 0.9305 ± 0.00071; that for `CC1=C(C/C=C(\C)CCC[C@H](C)CCC[C@H](C)CCCC(C)C)C(=O)c2ccccc2C1=O`, 0.998 ± 0.045.
The result for `CC(C)Oc1ccc2c(=O)c(-c3ccccc3)coc2c1` reads 1.01 ± 0.021; that for `O=C(Oc1cc(OC(=O)c2ccccc2)c2c(c1)O[C@H](c1ccc(OC(=O)c3ccccc3)c(OC(=O)c3ccccc3)c1)[C@@H](OC(=O)c1ccccc1)C2)c1ccccc1`, 1.06 ± 0.071.
In turn, `COc1cccc(OC)c1C(=O)N[C@@H]1C(=O)N2[C@@H]1SC(C)(C)[C@@H]2C(=O)O` displayed a cell viability of 1.07 ± 0.035.
Regarding `CC(CN1c2ccccc2Sc2ccccc21)N(C)C` (stereo not given), the cell viability stood at 1.08 ± 0.014.
As to `OC[C@@H](O)[C@@H](O[C@@H]1O[C@H](CO)[C@@H](O)[C@H](O)[C@H]1O)[C@H](O)[C@@H](O)CO`, the cell viability stood at 1.01 ± 0.03.
`CC(C)=CCC/C(C)=C\CO` gave a cell viability of 1.1 ± 0.05.
The result for `c1ccc(-c2ccc(C(c3ccccc3)n3ccnc3)cc2)cc1` (stereo not given) reads 0.965 ± 0.011.
Molecule `O=C(O)c1c[nH]c2ccccc12` [Indole-3-carboxylic acid] returned a cell viability of 0.9405 ± 0.005.
For `C[C@H]1[C@H]2CC[C@H]3[C@@H]4CC=C5C[C@@H](N(C)C)CC[C@]5(C)[C@H]4CC[C@]23CN1C` the value was 0.984 ± 0.021; for `C=CC[S+]([O-])C[C@H](N)C(=O)O` (stereo not given in full), 0.96 ± 0.016; for `C/C1=C2/[N-][C@H]([C@H](CC(N)=O)[C@@]2(C)CCC(=O)NC[C@@H](C)OP(=O)([O-])O[C@H]2[C@@H](O)[C@@H](n3cnc4cc(C)c(C)cc43)O[C@@H]2CO)[C@]2(C)N=C(/C(C)=C3N=C(/C=C4N=C1[C@@H](CCC(N)=O)C\4(C)C)[C@@H](CCC(N)=O)[C@]\3(C)CC(N)=O)[C@@H](CCC(N)=O)[C@]2(C)CC(N)=O.[CH2-][C@H]1O[C@H](n2cnc3c(N)ncnc32)[C@@H](O)[C@H]1O.[Co+3]`, 0.998 ± 0.045.
The result for `C[C@@]12C[C@@]3(O)O[C@@H](O1)[C@]1(COC(=O)c4ccccc4)[C@H]3C[C@@]12O[C@@H]1O[C@H](CO)[C@@H](O)[C@H](O)[C@H]1O` reads 1.015 ± 0.0071; that for `CCC(=O)C(CC)C(O)C(C)CC(C)C1OC(=O)CC2(O)CC=C(C)C(O2)/C(C)=C/CCCC(OC2CC(OC(N)=O)C(O)C(C)O2)/C=C\C(C)C(O)C1C` (stereo not given), 0.99 ± 0.015.
For `C[C@H]1C(=O)CC[C@@H]2[C@]1(C)CC[C@H]1[C@@]2(C)CC[C@@]2(C)[C@@H]3CC(C)(C)CC[C@]3(C)CC[C@]12C` the value was 0.9995 ± 0.00071.
In the case of `Nc1ccc(S(N)(=O)=O)cc1`, the cell viability stood at 1.065 ± 0.0071.
For `COc1c2occc2c(OC)c2c(=O)cc(C)oc12` the value was 0.989 ± 0.016.
In the case of `Cc1cc(=O)[nH]c(=S)[nH]1`, the cell viability is 0.979 ± 0.018.
For `COc1cc(O)cc(OC)c1OC` the value was 0.942 ± 0.074; for `Oc1cc(O)c2c(c1)O[C@H](c1ccc(O)c(O)c1)[C@@H](O)C2`, 1.04 ± 0.042.
In turn, `COc1ccc(CCC(=O)c2c(O)cc(O[C@@H]3O[C@H](CO)[C@@H](O)[C@H](O)[C@H]3O[C@@H]3O[C@@H](C)[C@H](O)[C@@H](O)[C@H]3O)cc2O)cc1O` displayed a cell viability of 0.975 ± 0.036.
For the molecule `CCCCCC(=O)O[C@]1(C(C)=O)CC[C@H]2[C@@H]3CCC4=CC(=O)CC[C@]4(C)[C@H]3CC[C@@]21C`, the cell viability is 0.972 ± 0.018.
Molecule `CNS(=O)(=O)c1ccc(NC(=O)c2ccccc2C(=O)O)cc1` yielded a cell viability of 1.04 ± 0.072.
For `C[C@H]1COC2=C1C(=O)C(=O)c1c2ccc2c1CCCC2(C)C` the value was 1.08 ± 0.014.
In the case of `Cc1ccc2c(Cl)cc(Cl)c(O)c2n1`, the cell viability was found to be 1.07.
The result for `O=C(O)CCCCCCCC(=O)O` reads 1.09 ± 0.021; that for `COc1ccc(C(C)=O)c(O)c1`, 1.05 ± 0.014; that for `CC(C)NCC(O)c1cc(O)cc(O)c1` (stereo not given), 0.976 ± 0.048.
Molecule `COc1ccc(-c2coc3cc(O)ccc3c2=O)c(OC)c1O` showed a cell viability of 0.966 ± 0.076.
With `CCCCCCCCCCC[C@@H](C[C@@H]1OC(=O)[C@H]1CCCCCC)OC(=O)[C@H](CC(C)C)NC=O`, the cell viability amounted to 0.972 ± 0.018.
